# Results published in the supplement of paper PMC8975748.
# Counter-ions that a name gives are not always drawn.
# Test system: Saccharomyces cerevisiae BY4741 SeMeCo community
# Assay: z-score of subpopulation abundance vs DMSO median, subpopulation auxotrophic for M; higher = larger share of this subpopulation than in DMSO controls
# Settings: 10 µM; 24 h; SM minimal medium; subpopulation (auxotrophy): M
# Method: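 Fluorescent four-plasmid SeMeCo (self-establishing metabolically cooperating S. cerevisiae BY4741 community; plasmids pH-mRuby2, pL-mWasabi, pU-eCFP, pM-TagRFP657) was grown 24 h in minimal SM medium with each Selleck FDA-approved drug at 10 µM in 384-well plates. Cells were fixed and imaged by high-content confocal microscopy. For each auxotrophic subpopulation (and the prototroph), a z-score gives the deviation from the DMSO vehicle-control population median.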
row,SMILES,z-score of subpopulation abundance
1,COc1ccc(C(CN(C)C)C2(O)CCCCC2)cc1 (stereo not given) [Venlafaxine HCl],0.68
2,CN(C)[C@@H]1C(=O)C(C(N)=O)=C(O)[C@@]2(O)C(=O)C3=C(O)c4c(O)cccc4[C@@](C)(O)[C@H]3[C@H](O)[C@@H]12 [Oxytetracycline Dihydrate],-1.02
3,NC(=O)CN1CCCC1=O [Piracetam],1.48
4,N#Cc1nn(-c2c(Cl)cc(C(F)(F)F)cc2Cl)c(N)c1[S+]([O-])C(F)(F)F (stereo not given) [Fipronil],-1.13
5,COc1ccc2c3c([nH]c2c1)C(C)=NCC3 [Harmaline],5.54
6,C[N+]1(C)[C@@H]2C[C@@H](OC(=O)[C@H](CO)c3ccccc3)C[C@H]1[C@@H]1O[C@@H]12 [Methscopolamine],-0.33
7,CC[N+](C)(CC)CCOC(=O)C(O)(c1ccccc1)c1ccccc1 [Methylbenactyzine Bromide],0.22
8,CC[C@H]1[C@@H]2C[C@H]3[C@@H]4N(C)c5ccccc5[C@]45C[C@@H]([C@@H]2[C@H]5O)N3[C@@H]1O [Ajmaline],0.82
9,CN1[C@@H]2CC[C@H]1C[C@@H](OC(=O)[C@H](CO)c1ccccc1)C2 [Hyoscyamine],-0.65
10,CN[C@@H]1[C@@H](O)[C@@H](O[C@@H]2[C@@H](O)[C@H](O[C@H]3O[C@H](CN)CC[C@H]3N)[C@@H](N)C[C@H]2N)OC[C@]1(C)O.CN[C@@H]1[C@@H](O)[C@@H](O[C@@H]2[C@@H](O)[C@H](O[C@H]3O[C@H]([C@@H](C)N)CC[C@H]3N)[C@@H](N)C[C@H]2N)OC[C@]1(C)O.CN[C@@H]1[C@@H](O)[C@@H](O[C@@H]2[C@@H](O)[C@H](O[C@H]3O[C@H]([C@@H](C)NC)CC[C@H]3N)[C@@H](N)C[C@H]2N)OC[C@]1(C)O [Gentamicin Sulfate],-0.59
11,CN(C)C(=O)Oc1ccc[n+](C)c1 [Pyridostigmine Bromide],0.47
12,CN1[C@@H]2C[C@@H](OC(=O)[C@H](CO)c3ccccc3)C[C@H]1[C@@H]1O[C@@H]12 [Scopolamine HBr],-0.04
13,O=C(O[C@H]1C[C@H]2CC[C@@H](C1)[N+]21CCCC1)C(O)(c1ccccc1)c1ccccc1 [Trospium chloride],0.12
14,C[C@@H]1O[C@@H](O[C@H]2C[C@@H](O)[C@]3(CO)[C@H]4[C@H](O)C[C@]5(C)[C@@H](C6=CC(=O)OC6)CC[C@]5(O)[C@@H]4CC[C@]3(O)C2)[C@H](O)[C@H](O)[C@H]1O [Ouabain],-0.73
15,Oc1cccc2cccnc12 [8-Hydroxyquinoline],1.04
16,C=C[C@H]1CN2CC[C@H]1C[C@H]2[C@H](O)c1ccnc2ccccc12 [Cinchonidine],0.23
17,CC(C)=CCOc1c2occc2cc2ccc(=O)oc12 [Imperatorin],1.13
18,C#C[C@]1(O)C=C[C@H]2[C@@H]3CCC4=CC(=O)CC[C@@H]4[C@H]3CC[C@@]21CC [Gestodene],0.43
19,CCCN1C[C@H](CSC)C[C@@H]2c3cccc4[nH]cc(c34)C[C@H]21 [Pergolide Mesylate],-0.05
20,C[N+](C)(C)CCCCCCCCCC[N+](C)(C)C [Decamethonium Bromide],-0.44

row,SMILES,z-score of subpopulation abundance
1,NCCc1c[nH]c2ccc(O)cc12 [Serotonin HCl],0.15
2,"NCC(O)c1ccc(O)cc1 (racemic) [(+,-)-Octopamine HCl]",0.19
3,CCN(C)C(=O)Oc1cccc([C@H](C)N(C)C)c1 [Rivastigmine Tartrate],-0.28
4,COc1ccc(C=O)cc1 [p-Anisaldehyde],-1.36
5,Cc1cc(C(C#N)c2ccc(Cl)cc2)c(Cl)cc1NC(=O)c1cc(I)cc(I)c1O (stereo not given) [Closantel],1.17
6,Cc1cc(O)ccc1Cl [Chlorocresol],1.26
7,C=C(C)[C@H]1Cc2c(ccc3c2O[C@@H]2COc4cc(OC)c(OC)cc4[C@@H]2C3=O)O1 [Rotenone (Barbasco)],0.37
8,CN(C)[C@@H]1C(=O)C(C(N)=O)=C(O)[C@@]2(O)C(=O)C3=C(O)c4c(O)cccc4[C@@](C)(O)[C@H]3[C@H](O)[C@@H]12 [Oxytetracycline (Terramycin)],-0.79
9,O=c1[nH]c2ccccc2n1CCCN1CCC(n2c(=O)[nH]c3cc(Cl)ccc32)CC1 [Domperidone],0.22
10,CCOC(=O)Nc1ccc(NCc2ccc(F)cc2)cc1N [Retigabine],0.51
11,CNC1CC(N)C(O)C(OC2OC(CO)C(O)C3OC4(OC(C(N)CO)C(O)C(O)C4O)OC23)C1O (stereo not given) [Hygromycin B],-0.9
12,CCN(C)C(=O)Oc1cccc([C@H](C)N(C)C)c1 [Rivastigmine],1.32
13,COc1ccc2c(c1)[C@]13CCCC[C@@H]1[C@H](C2)N(C)CC3 [Dextromethorphan hydrobromide hydrate],0.1
14,CC(C)N(CCC(C(N)=O)(c1ccccc1)c1ccccn1)C(C)C (stereo not given) [Disopyramide],-0.53
15,CCC1=C[C@H]2CN3CCc4c([nH]c5ccccc45)[C@](C(=O)OC)(C2)[C@H]13 [Catharanthine],-0.42
16,CN1[C@@H]2CC[C@H]1C[C@@H](OC(=O)C(CO)c1ccccc1)C2 (stereo not given in full) [Atropine sulfate monohydrate],-0.25
17,CCN(CC)CCOC(=O)C(O)(c1ccccc1)c1ccccc1 [Benactyzine hydrochloride],-1.19
18,CN1[C@@H]2C[C@@H](OC(=O)[C@H](CO)c3ccccc3)C[C@H]1[C@@H]1O[C@@H]12 [Scopolamine HBr trihydrate],-0.97
19,C[CH2][Hg][S]c1ccccc1C(=O)[O-].[Na+] [Thimerosal],-0.95
20,CC(=O)O[C@H]1C[C@@H]2CC[C@@H]3[C@H](CC[C@@]4(C)[C@H]3C[C@H]([N+]3(C)CCCCC3)[C@@H]4OC(C)=O)[C@@]2(C)C[C@@H]1[N+]1(C)CCCCC1 [Pancuronium dibromide],-1.46
